Calls of active or inactive are those of the source. Unless noted, the rule behind the calls is not given here.

This note sets out measurements from PubChem BioAssay.

A short description of experiment [1]: compounds binding Alexa647 anti-His antibody – biochemical, small-molecule microarray, 635 nm fluorescence, artefact control for SMM control protein annotation, primary screen (AID 1128).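 Note: score merges feature fluorescence with signal-to-noise for each printed compound spot.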 Conditions: higher = more signal.
The subject of experiment [2] is Human papillomavirus type 1a E7 protein (residues 1-88). As to the kind of experiment: HPV1a E7 small-molecule binders, primary screen, biochemical, small-molecule microarray, residues 1-88, 635 nm (AID 1129). Conditions: small-molecule microarray binding, fluorescence 635 nm; higher = more signal.
For experiment [3], the target named is Focal adhesion kinase 1 (Homo sapiens) (UniProt Q05397). Briefly: PTK2 protein binding on printed compound slides – biochemical, small-molecule microarray, 635/667 nm fluorescence, BSA, DTT, primary screen (AID 1130).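 Note: composite of spot emission at 667 nm and signal to noise over triplicate slides.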 Conditions: 635 nm fluorescence, higher = more signal.
The test system of experiment [4] is Fibrinogen (Alexa647-labelled). Briefly: Alexa647-fibrinogen binding to printed small molecules – biochemical, small-molecule microarray, 635/667 nm fluorescence, artefact control for SMM control-protein annotation, profiling panel (AID 1131).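 Note: z-score merges 667 nm fluorescence with per-spot signal-to-noise over triplicate slides.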 Conditions: fibrinogen-A647 binding fluorescence, higher = more signal.
In experiment [5] the target is Follistatin (Homo sapiens) (UniProt P19883). Briefly: FST protein binding to printed compounds – biochemical, small-molecule microarray, 635/667 nm fluorescence, primary screen (AID 1132). Conditions: 635 nm fluorescence, higher = more signal.
Experiment [6] deals with Fibroblast growth factor 2 (Homo sapiens) (UniProt P09038). Briefly: basic fibroblast growth factor binding to printed compounds – biochemical, small-molecule microarray, 635/667 nm fluorescence, primary screen (AID 1133). The following applies: FGF2, fluorescence 635/667, higher = more signal.
Experiment [7] is described as follows: JC-1 mitochondrial potential readout, lung cancer cells – cell-based, A549, JC-1 fluorescence, basal, 24 h, 100 nL, profiling panel (AID 1138).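 Note: A549 lung adenocarcinoma cells under basal conditions with no added stimulus; test concentration not given here.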 The following applies: higher = more signal.
The next experiment has as its system Lefty1. Briefly: Lefty1 protein binding to printed compounds – biochemical, small-molecule microarray, 635/667 nm fluorescence, primary screen (AID 1139). The following applies: fluorescence 635/667, higher = more signal.
The subject of experiment [8] is wheat germ agglutinin (Triticum aestivum), Alexa647-labelled. Briefly: Alexa647-WGA lectin binding to printed small molecules – biochemical, small-molecule microarray, 635/667 nm fluorescence, artefact control for SMM control-protein annotation, profiling panel (AID 1140).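 Note: score merges 667 nm feature emission with signal to noise over triplicate slides.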 The following applies: WGA-A647 binding, 635 nm fluorescence, higher = more signal.
Experiment [9] addresses Luciferin 4-monooxygenase (Photinus pyralis) (UniProt P08659). Briefly: inhibition of purified Photinus pyralis luciferase – biochemical, luminescence, purified enzyme, 2006 set, primary screen (AID 1141).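 Note: cell-free assay with purified firefly luciferase at 100 ng per well in PBS; test concentration not given here.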 The following applies: purified firefly luciferase, SteadyGlo luminescence, 30 min; higher = more signal, called active from +8 up or from −8 down.
Experiment [10] has as its system Wnt5a (protein binding on small-molecule microarray). As to the kind of experiment: small molecules binding Wnt5a protein – biophysical, small-molecule microarray, 635/667 nm fluorescence, primary screen (AID 1142).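 Note: fluorescence read at 667 nm with signal to noise per printed feature.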 The following applies: 635 nm fluorescence, higher = more signal.
A short description of experiment [11]: ATP-based viability of Huh7 replicon cells – cell-based, CellTiter-Glo luminescence, basal, 48 h, cytotoxicity control for HCV replication inhibitor project, primary screen (AID 1143).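 Note: Huh7 hepatoma cells carrying a hepatitis C replication reporter with no stimulus; test concentration not given here.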 Conditions: higher = more signal, called active from +8 up or from −8 down. A general note: Replicon systems follow genome replication, usually without infectious particles.
Experiment [12] can be described thus: Pseudomonas biofilm growth suppression – PAO1 strain, BacTiter-Glo luminescence, LB-PBS, primary screen (AID 1144). The following applies: P. aeruginosa PAO1 biofilm, 12 h, higher = more signal.
The nature of experiment [13]: basal CRE-LacZ reporter activity in PC12 – cell-based, unstimulated, primary screen (AID 1145). Conditions: no forskolin, luminescence, 4.5 h, higher = more signal, called active from +8 up or from −8 down.
Experiment [14] can be described thus: forskolin-driven CRE-LacZ activity in PC12 – cell-based, CRE-LacZ reporter, forskolin-stimulated, primary screen (AID 1146).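 Note: PC12 cells with 6xCRE LacZ reporter stimulated by forskolin 10 µM; beta-galactosidase reporter signal reflecting CREB driven transcription.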 Conditions: luminescence, 4.5 h, higher = more signal, called active from +8 up or from −8 down.
Experiment [15] concerns the target Streptavidin (Streptomyces avidinii) (UniProt P22629). As to the kind of experiment: compounds binding control protein streptavidin – biophysical, small-molecule microarray, 635/667 nm fluorescence, artefact control for SMM compound annotation, primary screen (AID 1147).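 Note: signal reflects streptavidin binding to arrayed compounds as a control protein.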 The following applies: higher = more signal.
Experiment [16] can be described thus: probe aInhba binding on compound microarray – biochemical, small-molecule microarray, 635/667 nm fluorescence, primary screen (AID 1148).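 Note: score merges 667nm spot fluorescence with signal-to-noise for antibody binding to printed compounds.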 The following applies: higher = more signal.
For experiment [17], the target named is Torsin-1A (Homo sapiens) (UniProt O14656). As to the kind of experiment: TOR1A wild-type binding on microarray – cell lysate, small-molecule microarray, lysate, 635/667 nm, primary screen (AID 1149). The following applies: COS7 hTOR1A-WT lysate, 635 nm fluorescence, higher = more signal.
Experiment [18] shares this target. As to the kind of experiment: torsin A mutant lysate binding on microarrays – cell lysate, small-molecule microarray, COS7 lysate, 635/667 nm fluorescence, primary screen (AID 1150).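 Note: score pools 667 nm emission and signal to noise measuring lysate protein binding.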 The following applies: COS7 hTOR1A mutant lysate, 635 nm fluorescence, higher = more signal.
The subject of experiment [19] is Sonic hedgehog protein (Shh). Briefly: Sonic hedgehog microarray binding compounds – biochemical, small-molecule microarray, 635/667 nm fluorescence, primary screen (AID 1151).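 Note: Shh protein binding to compounds spotted on small-molecule microarray slides; score combines spot fluorescence intensity with signal-to-noise across triplicate slides.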 The following applies: 635 nm fluorescence, higher = more signal.

Chain of Streptavidin (Streptomyces avidinii) (P22629 whole entry, looked up): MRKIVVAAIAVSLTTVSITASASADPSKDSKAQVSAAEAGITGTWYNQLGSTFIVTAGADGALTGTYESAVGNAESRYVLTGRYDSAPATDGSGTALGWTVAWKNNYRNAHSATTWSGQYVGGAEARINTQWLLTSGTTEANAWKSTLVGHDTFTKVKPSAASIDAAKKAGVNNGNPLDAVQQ
Chain of Torsin-1A (Homo sapiens) (O14656 whole entry, looked up): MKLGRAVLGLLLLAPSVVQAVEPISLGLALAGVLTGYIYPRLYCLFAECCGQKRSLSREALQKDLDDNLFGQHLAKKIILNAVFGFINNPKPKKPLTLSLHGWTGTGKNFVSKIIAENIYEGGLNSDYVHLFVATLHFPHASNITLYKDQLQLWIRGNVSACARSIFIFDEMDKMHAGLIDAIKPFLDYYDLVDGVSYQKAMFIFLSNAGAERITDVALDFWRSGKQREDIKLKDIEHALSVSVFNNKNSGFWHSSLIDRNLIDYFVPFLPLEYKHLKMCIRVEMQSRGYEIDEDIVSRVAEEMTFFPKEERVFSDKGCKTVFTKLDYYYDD
Chain of Fibroblast growth factor 2 (Homo sapiens) (P09038 whole entry, looked up): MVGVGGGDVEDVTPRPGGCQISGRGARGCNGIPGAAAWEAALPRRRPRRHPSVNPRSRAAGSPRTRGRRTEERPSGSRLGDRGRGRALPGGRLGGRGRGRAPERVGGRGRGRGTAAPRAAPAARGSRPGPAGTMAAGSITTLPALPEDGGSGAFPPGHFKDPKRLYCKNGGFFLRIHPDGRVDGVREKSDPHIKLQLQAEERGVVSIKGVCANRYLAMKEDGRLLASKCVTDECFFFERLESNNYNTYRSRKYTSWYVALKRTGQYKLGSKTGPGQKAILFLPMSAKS
Chain of Luciferin 4-monooxygenase (Photinus pyralis) (P08659 whole entry, looked up): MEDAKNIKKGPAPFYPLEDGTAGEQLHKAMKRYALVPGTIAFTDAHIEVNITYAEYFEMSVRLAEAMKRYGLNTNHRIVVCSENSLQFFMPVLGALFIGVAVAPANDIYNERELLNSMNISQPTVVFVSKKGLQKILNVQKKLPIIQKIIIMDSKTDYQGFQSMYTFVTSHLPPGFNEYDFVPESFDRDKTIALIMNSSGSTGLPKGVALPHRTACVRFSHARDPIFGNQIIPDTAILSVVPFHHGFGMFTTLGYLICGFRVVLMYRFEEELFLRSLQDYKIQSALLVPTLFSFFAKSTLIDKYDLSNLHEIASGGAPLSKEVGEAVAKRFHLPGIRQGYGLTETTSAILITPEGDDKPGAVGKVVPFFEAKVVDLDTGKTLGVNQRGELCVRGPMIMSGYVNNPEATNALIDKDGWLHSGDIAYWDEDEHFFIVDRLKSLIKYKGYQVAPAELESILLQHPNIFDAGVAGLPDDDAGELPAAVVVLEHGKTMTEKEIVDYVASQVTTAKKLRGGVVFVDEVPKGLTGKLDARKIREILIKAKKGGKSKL
Chain of Focal adhesion kinase 1 (Homo sapiens) (Q05397 whole entry, looked up): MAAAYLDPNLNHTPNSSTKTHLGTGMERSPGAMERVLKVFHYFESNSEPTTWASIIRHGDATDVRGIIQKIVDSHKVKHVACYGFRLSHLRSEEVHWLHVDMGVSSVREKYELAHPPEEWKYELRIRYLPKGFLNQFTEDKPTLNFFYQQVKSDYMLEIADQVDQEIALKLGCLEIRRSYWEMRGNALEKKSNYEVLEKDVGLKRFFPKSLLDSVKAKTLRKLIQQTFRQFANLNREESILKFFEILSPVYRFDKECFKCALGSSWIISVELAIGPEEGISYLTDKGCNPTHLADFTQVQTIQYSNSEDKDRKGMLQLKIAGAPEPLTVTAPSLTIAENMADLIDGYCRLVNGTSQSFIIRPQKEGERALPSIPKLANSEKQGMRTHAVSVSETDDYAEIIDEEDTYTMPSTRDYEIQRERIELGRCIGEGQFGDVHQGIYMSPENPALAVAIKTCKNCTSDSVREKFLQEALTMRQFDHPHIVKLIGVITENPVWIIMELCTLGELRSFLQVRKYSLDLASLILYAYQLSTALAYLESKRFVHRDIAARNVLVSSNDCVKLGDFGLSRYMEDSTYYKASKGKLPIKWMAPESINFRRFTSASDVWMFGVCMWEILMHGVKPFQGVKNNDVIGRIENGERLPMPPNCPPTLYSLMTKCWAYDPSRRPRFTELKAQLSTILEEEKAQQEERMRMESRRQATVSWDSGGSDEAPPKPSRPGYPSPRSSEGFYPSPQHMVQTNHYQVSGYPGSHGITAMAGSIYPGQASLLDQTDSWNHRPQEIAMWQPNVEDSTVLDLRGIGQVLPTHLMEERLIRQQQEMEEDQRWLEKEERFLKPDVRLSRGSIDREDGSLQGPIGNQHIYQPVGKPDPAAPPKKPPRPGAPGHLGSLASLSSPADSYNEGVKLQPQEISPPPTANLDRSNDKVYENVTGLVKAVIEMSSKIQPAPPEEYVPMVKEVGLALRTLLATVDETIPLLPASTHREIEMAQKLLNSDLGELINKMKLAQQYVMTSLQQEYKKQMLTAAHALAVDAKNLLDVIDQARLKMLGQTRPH
Chain of Follistatin (Homo sapiens) (P19883 whole entry, looked up): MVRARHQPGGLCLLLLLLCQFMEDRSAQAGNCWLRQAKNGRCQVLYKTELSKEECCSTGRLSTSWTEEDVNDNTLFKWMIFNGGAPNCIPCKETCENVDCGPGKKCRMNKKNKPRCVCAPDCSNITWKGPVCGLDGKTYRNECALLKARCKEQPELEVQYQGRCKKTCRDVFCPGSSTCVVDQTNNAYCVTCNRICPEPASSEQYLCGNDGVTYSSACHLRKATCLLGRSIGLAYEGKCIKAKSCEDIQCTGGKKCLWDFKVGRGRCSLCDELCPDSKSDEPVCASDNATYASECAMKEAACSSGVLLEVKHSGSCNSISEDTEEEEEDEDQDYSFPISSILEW

`O=C(NCC(F)(F)F)[C@@H]1c2ccccc2C(=O)N(Cc2ccccc2C(F)(F)F)[C@H]1c1ccc(CO)cc1`: the composite z-score in experiment [1] is 0.219; in [2], -0.479; in [3] it was -0.335; in experiment [4], -1.14; in experiment [5] it was 0.706; in experiment [6], 0.548. Also, the composite z-score is -0.569 in the experiment on Lefty1; -0.885 in experiment [8]; 0.38 in experiment [10]; -0.631 in experiment [15]; 0.0906 in experiment [16]; 0.702 with Torsin-1A (Homo sapiens) [17]. The composite z-score was -0.274 in the experiment with Torsin-1A (Homo sapiens) [18] and 0.0223 in [19]. For the same compound, the z-score is 0.0955 in experiment [7]; 0.461 (inactive) in experiment [9]; -0.325 (inactive) in experiment [11]; 0.266 (inactive) in experiment [12]; -0.295 (inactive) in experiment [13]; 1.02 (inactive) in experiment [14].

With `O=C1OCC=C[C@H]2OC34C=CCN(Cn5nnc6ccccc65)C(=O)[C@H]3N(CCCO)C(=O)[C@@H]4[C@@H]12` (stereo not given in full), the composite z-score in [1] is 0.21; in [2], -0.603; in [3] it was -0.506; in experiment [4] it was -1.3; in [5], -0.537; in experiment [6], -0.241. In addition, the composite z-score is -0.618 in the experiment on Lefty1; -0.43 in experiment [8]; -0.439 in experiment [10]; -0.266 in experiment [15]; -0.224 in experiment [16]; 0.183 with Torsin-1A (Homo sapiens) [17]. Moreover, the values for the composite z-score (in the experiment with Torsin-1A (Homo sapiens) [18]; in experiment [19]) were -1.85 and 0.182, respectively. In addition, the z-score in experiment [7] was -0.842; in experiment [9], 0.314 (inactive); in experiment [11], -2.27 (inactive); in [12], -1.17 (inactive); in experiment [13], -0.887 (inactive); in experiment [14], -0.247 (inactive).

Take `COC(=O)[C@@]1(Cc2ccc(F)cc2)[C@H]2c3cc(C(=O)N(C)C)n(CCc4ccc(O)c(OC)c4)c3C[C@H]2CN1C(=O)c1ccccc1`: the composite z-score in [1] was 0.339; in experiment [2] it was 0.923; in experiment [3], 0.0947; in [4] it was 0.886; in experiment [5], 0.472; in experiment [6], 0.741. In addition, the composite z-score with Lefty1 was -0.244; in experiment [8] it was 0.312; in experiment [10] it was 2.23; in experiment [15], 0.637; in experiment [16], 1.62; in the experiment with Torsin-1A (Homo sapiens) [17], 0.334. For the same compound, the composite z-score with Torsin-1A (Homo sapiens) [18] is 0.234; in [19], -0.804. Besides, the z-score is 0.345 in [7]; 0.215 (inactive) in experiment [9]; 0.462 (inactive) in experiment [11]; -0.0301 (inactive) in experiment [12]; 0.783 (inactive) in [13]; 0.15 (inactive) in [14].

As for `CC(C)[Si](C#CCCCC#N)(O[C@H](c1ccccc1)c1cn([C@H](CO)Cc2ccccc2)nn1)C(C)C`, the composite z-score in experiment [1] was -0.135; in experiment [2], 1.12; in experiment [3], 0.26; in experiment [4] it was 0.975; in [5] it was 1.14; in experiment [6] it was 0.812. Further, the composite z-score in the experiment on Lefty1 is 0.385; in experiment [8], 0.231; in experiment [10], -0.187; in experiment [15], 1.18; in experiment [16] it was -0.108; with Torsin-1A (Homo sapiens) [17], 0.531. The composite z-score worked out at 0.477 with Torsin-1A (Homo sapiens) [18] and 0.774 in [19]. The z-score is 0.162 in experiment [7]; -0.175 (inactive) in experiment [9]; -0.248 (inactive) in experiment [11]; -0.747 (inactive) in experiment [12]; -0.463 (inactive) in experiment [13]; 1.01 (inactive) in experiment [14].

On to `O=C(NCC(F)(F)F)[C@@H]1c2ccccc2C(=O)N(Cc2cc(F)cc(C(F)(F)F)c2)[C@H]1c1ccc(CO)cc1`, for which the composite z-score in experiment [1] was 0.44; in experiment [2], -0.178; in experiment [3] it was -0.385; in experiment [4], -0.78; in experiment [5], -0.682; in [6], -0.843. Moreover, the composite z-score in the experiment on Lefty1 is -1.24; in experiment [8], -0.948; in experiment [10], -0.328; in experiment [15] it was -1.24; in [16], -0.128; in the experiment with Torsin-1A (Homo sapiens) [17], -1.73. Further, the composite z-score is -1.22 with Torsin-1A (Homo sapiens) [18] and -1.09 in [19]. Besides, the z-score is -1.37 in experiment [7]; 1.08 (inactive) in experiment [9]; -1.77 (inactive) in experiment [11]; -1.38 (inactive) in [12]; -0.529 (inactive) in experiment [13]; 0.861 (inactive) in [14].
